Hits are enriched below; roughly 10% of the tested compounds scored in any of these assays.
HP1b binding inh = inhibitors of HP1-beta chromodomain binding to methylated histone tails; P83916; AlphaScreen HP1-beta / biotin-H3K9me3 peptide binding; Potency, µM (series often up to 114 µM), inactives show at the highest dose activity change, negative = inhibition, actives largely listed as inhibitors; 390,000 compounds, 0.56% hits; AID 540317; also: nearly all actives have a fitted effect of over 70% in size
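Compound inhibition of the preformed complex between 50 nM HP1-beta and 50 nM biotinylated H3K9me3 peptide was read by AlphaScreen. Buffer was PBS pH 7.4 with 0.01% Tween-20. Incubations ran 30 min at room temperature, with 10 ug/mL donor/acceptor beads.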
GLS inhibitor = glutaminase GLS (human) inhibition; O94925; GLS enzymatic activity, qHTS titration; Potency, µM (series often up to 45.5 µM), inactives show top-dose activity change, negative = inhibition, hits mostly inhibitors; 410,000 compounds, 0.21% hits; AID 624170; also: % is scaled to controls: 0 for no effect and ±100 for the full control effect
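Compounds were pin-transferred onto hKGA, after which L-glutamine (1 mM solution) and a detection mix of glutamate oxidase, HRP and Amplex Red were added. Initial and 30 min RT fluorescence reads were collected.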
G9a block = G9a (human) methyltransferase inhibition; Q96KQ7; G9a H3K9 monomethylation, AlphaScreen, 2 h; Potency, µM (titrated, usually from 102 µM), inactives show at the highest dose activity, negative = inhibition, hits mostly inhibitors; 350,000 compounds, 8.8% hits; AID 504332; also: % is scaled to controls: 0 for no effect and ±100 for the full control effect; nearly all actives have a fitted effect of over 75% in size
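Compounds were preincubated with 20 nM G9a for 15 min, after which biotinylated H3K9 peptide (500 nM) and SAM (20 uM) started a 2 h room-temperature reaction. Monomethylated product was quantified by antibody-based AlphaScreen chemiluminescence.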
BAZ2B inh = blocks human BAZ2B; 360,000 compounds, 4.4% hits; AID 504333; AlphaScreen BAZ2B-H3K14Ac peptide displacement; Potency, µM (doses to about 114 µM), for inactives: top-dose activity change, negative = inhibition, usual class: inhibitors; also: % is scaled to controls: 0 for no effect and ±100 for the full control effect; nearly all actives have a fitted effect of over 60% in size
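Inhibition is scored as reduced AlphaScreen emission. The BAZ2B/b-H3(5-23)K14Ac complex (50 nM each) in PBS pH 7.4, 0.01% Tween-20 meets compound (up to 110 uM) for 30 min at RT before bead addition.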
L3MBTL1 block = blocks human L3MBTL1; 230,000 compounds, 0.66% hits; Q9Y468; AlphaScreen L3MBTL1–H3K9me1 peptide binding; Potency, µM (top dose mostly 57.1 µM), without a hit: at the highest dose activity, negative = inhibition, hits mostly inhibitors; also: % is scaled to controls: 0 for no effect and ±100 for the full control effect; nearly all actives have a fitted effect of over 60% in size
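L3MBTL1 50 nM + b-AHA-H3(1-15)K9me1 75 nM, 30 min RT; compound added, 30 min RT; streptavidin donor/Ni-chelate acceptor beads 10 ug/mL each final, 30 min RT dark; AlphaScreen read.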
JMJD2A Tudor = blocks the human JMJD2A Tudor domain. AlphaScreen JMJD2A-Tudor / H3K4me3 peptide binding. Potency, µM (titrated, usually from 114 µM), inactives show top-dose activity change, negative = inhibition, hits mostly inhibitors. 390,000 compounds, 4.4% hits. AID 504339; also: % is scaled to controls: 0 for no effect and ±100 for the full control effect; nearly all actives have a fitted effect of over 50% in size
Active calls of the source: *; u = inconclusive; x = no result given; ! = repeats disagree; [ ] = another dose, or the depositor's remark. Calls follow the shape of the dose curve; as a rule, active = well fitted curve in the direction sought with a large enough effect; inconclusive = small, poorly fitted or top-dose-only effect, or another doubt; inactive = no such curve, though single readings can be large; an effect the other way counts as inactive or inconclusive. Potency is read from the fitted curve at half-maximal effect.

SMILES	HP1b binding inh	GLS inhibitor	G9a block	BAZ2B inh	L3MBTL1 block	JMJD2A Tudor
CCCCNC(=O)CSc1ccc(S(=O)(=O)N2CCOCC2)cn1	23.4%	-5.6%	-46.0%[59 µM]	-4.7%	-2.2%	-17.1%
CCCS(=O)(=O)NCc1cn2c(C)csc2n1	36.4%	-2.9%	56.2µM*	9.1%	-13.2%	-19.7%
CC(=O)c1cccc(S(=O)(=O)NC(C)C2CC3CCC2C3)c1 (stereo unspecified)	12.1%	0.0%	50.1µM*	-5.2%	x	-21.6%
O=C(O)CSc1c2c(nc3cc(C(=O)N4CCOCC4)ccc13)CCCC2	14.8%	2.7%	33.8%[0.501 µM]	70.8µM*	-1.3%	39.8µM*
Fc1ccc(N2CCN(Cc3cn[nH]c3-c3ccccc3)CC2)cc1	-16.6%	0.8%	70.8µM*	-25.3%	u	-35.1%
CC1(c2ccccc2)NC(=S)N2C1NC(=S)N2c1ccccc1 (stereo unspecified)	14.6%	26.3%	50.1µM*	-34.9%	x	u
Cc1sc2ncn(CC(=O)N(C)C3CCCCC3)c(=O)c2c1C	-2.2%	-3.8%	39.8µM*	8.7%	8.3%	-20.3%
COC(=O)Nc1ccc([N+](=O)[O-])cc1OC	22.6%	3.7%	14.0%	12.2%	7.5%	-11.5%
CC(C)c1nc2ccccn2c1NC1CCCCC1	5.4%	12.2%	u	-37.3%	-1.6%	-22.9%
Cc1nc(SCCOc2ccccc2)[nH]c(=O)c1Cc1ccccc1	3.4%	-9.9%	3.8%	3.3%	5.2%	-10.2%
CCc1ccc(NC(=O)C2CCCN(c3nn4cc(-c5ccc(OC)cc5)nc4s3)C2)cc1 (stereo unspecified)	-4.7%	5.3%	u	-0.1%	x	-10.6%
COc1ccc2c(c1)Cc1sc(NC(=O)c3cccc(C)c3)nc1-2	3.2%	9.4%	u	u	x	u
CCC1Sc2ccccc2N(CC(=O)NCc2ccc(C)cc2)C1=O (stereo unspecified)	34.5%	3.8%	7.1%[59 µM]	2.5%	x	-9.8%
CCS(=O)(=O)c1ccc(O)c(NC(=O)c2cc(OC)c(OC)c(OC)c2)c1	27.8%	-1.8%	-7.7%[59 µM]	4.9%	-0.5%	-1.3%
O=C(NC1CCCC1)C(c1ccc(F)cc1)N(Cc1ccc(F)cc1)C(=O)CCl (stereo unspecified)	20.8%	7.7%	44.7µM*	7.6%	6.4%	-23.2%
CCCOc1ccc(N2C(=O)CC(SC(=NCC)NCC)C2=O)cc1 (stereo unspecified)	26.9%	19.1%	-12.8%[59 µM]	9.0%	3.9%	-4.2%
CCC1CCc2c(sc(NC(=O)C3c4ccccc4Oc4ccccc43)c2C(=O)OC)C1 (stereo unspecified)	7.3%	0.0%	-39.5%[59 µM]	-22.0%	x	-19.9%
Cc1ccc2occ(CC(=O)N(Cc3ccc(Cl)cc3)C3CCS(=O)(=O)C3)c2c1 (stereo unspecified)	9.0%	1.8%	-0.4%[59 µM]	-11.3%	x	-31.2%
O=[N+]([O-])c1ccc(NN=Cc2ccc(O)cc2O)nc1	9.8%[57 µM]	-3.8%	x	x	x	-15.9%
COc1ccc(CNC(=O)Cn2ncc3c4ccccc4n(Cc4cccc(Cl)c4)c3c2=O)cc1	21.5%	-13.9%	-0.3%[59 µM]	-13.4%	x	-32.6%
CSc1nn(Cc2ccc(F)cc2)c(N)c1S(=O)(=O)c1ccc(Cl)cc1	20.0%	-1.9%	-15.5%[59 µM]	-5.1%	x	-12.3%
Cc1c2cnn(CC(=O)NCCc3ccccc3)c(=O)c2c(C)n1Cc1ccccc1	21.3%	-4.4%	10.6%[59 µM]	0.6%	x	-2.7%
CNC(=O)C1C(=S)NC(N)=C(C#N)C1c1ccccc1 (stereo unspecified)	-19.2%	-26.1%	12.6µM*	-10.6%	x	25.1µM*
O=C(Cc1ccc(F)cc1)OCN1C(=O)c2ccccc2C1=O	46.0%	-0.4%	28.2µM*	79.4µM*	x	-9.0%
O=C(CCCC(=O)N/N=C\c1ccccn1)N/N=C\c1ccccn1	46.5%	12.8%	u	u	15.2%	-8.9%[57.1 µM]
SMILES	HP1b binding inh	GLS inhibitor	G9a block	BAZ2B inh	L3MBTL1 block	JMJD2A Tudor
CCOC(=O)C(C)Sc1nnc2ccc3ccccc3n12 (stereo unspecified)	14.9%	-4.0%	-8.6%[59 µM]	-7.0%	x	-11.3%
c1ccc(COc2ccc(-c3sc(Nc4ccccc4)n[n+]3-c3ccccc3)cc2)cc1	x	x	22.4µM*	44.7µM*	-3.7%	x
CN(C)CC/C=C1\c2ccccc2Sc2cc(F)c(Cl)cc21	-18.1%	-0.2%	x	x	x	u
Cc1ccc(CNC(=O)c2sc3ccc(S(=O)(=O)N4CCCCC4)cc3c2N)cc1	x	x	44.7µM*	0.1%	-6.4%	x
COc1cccc(C(=O)N2CCCCC2CCN2CCCCC2)c1 (stereo unspecified)	43.3%	6.5%	-0.2%[59 µM]	-0.1%	x	0.9%
CCc1nnc(SC(CC)C(=O)Nc2cccc(OC)c2)c2cc3oc(C)cc3n12 (stereo unspecified)	7.5%	2.5%	u	-36.5%	x	-12.5%
COc1cc(NC(=O)CCCOc2cc(=O)n(C)c3ccccc23)cc(OC)c1OC	31.9%	4.3%	5.4%[59 µM]	-2.9%	x	-17.5%
CC1=C(C(=O)Nc2ccccc2)C(c2ccc(Cl)cc2)n2c(s/c(=C/c3cccc(OCC(=O)O)c3)c2=O)=N1 (stereo unspecified)	u	-3.0%	u	56.2µM*	u	u
COc1ccc(-c2nc(C)c(CCNC(=O)C(=O)Nc3ccccc3F)s2)cc1	15.0%[57 µM]	2.7%	21.3%[59 µM]	1.7%	x	-14.8%
CNC(C)C#Cc1ccc2c(=O)c3c(OC)cccc3oc2c1 (stereo unspecified)	x	x	x	-5.7%	7.3%	x
COc1cccc(CN2CCN(C(=O)c3ccco3)CC2)c1OC	44.7µM*	-2.6%	x	x	x	5.62µM*
Cc1cc(Cl)ccc1-n1c(-c2cccnc2)n[nH]c1=S	44.3%	0.5%	10µM*	4.0%	-16.7%	28.2µM*
COc1ccc(C(=O)Nc2ccc(N3CCN(C(=O)c4cccs4)CC3)cc2)cc1Br	47.3%	23.0%	x	-13.3%	x	4.7%
CC(C)Oc1ccc(C(=O)Nc2ccc(N(C)C)cc2)cc1	-19.2%	4.2%	3.55µM*	12.1%	-11.4%	u
Cc1nn(-c2cccc(Cl)c2)c2nc(-c3ccco3)cc(C(=O)O)c12	11.0%	u	10µM*	u	x	-27.1%
